One may read the inhibition as the change of the read-out against control, counted positive when it falls.

Each structure is given as a SMILES string. Activity calls are given as the source filed them.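 Rule for the calls, unless noted: active = inhibition at or above 50% at 10 µM; inactive = inhibition below 50%.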

Results on 14 compounds are retold here after PubChem BioAssay.

A short description of test [1]: inhibitors of TNFa-induced NFkB p65 translocation, primary screen, imaging, HUVEC, MLSMR starter and 10KST1 sets (AID 438;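 active = inhibition above 20% together with a positive visual image hit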;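 note: compound added about 3h40 before a 20 min TNFalpha stimulation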;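 for inhibition: signal is the nuclear over cytoplasmic p65 intensity ratio per well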). As to conditions: HUVEC TNFa-induced p65 nuclear translocation; cell count: measured here: nuclei count (cytotoxicity indicator), at 2.08 µM; inhibition: at 2 µM, stronger effect = higher value, 0% TNFa-plus-vehicle, 100% no-TNFa wells.
Test [2] can be described thus: reduction of polyQ htt aggregates in cells – imaging, exon1htt(103Q)mCFP cells, high-content imaging, primary screen (AID 483;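 active = visual image review flags a hit and inhibition of aggregation exceeds 20%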;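 note: compound exposure lasted 3 days before fixation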;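 for nuclei count: percent of the per-plate median nuclei count of sample wells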). As to conditions: exon1htt(103Q)mCFP cell line, aggregate imaging, at 2 µM; inhibition of aggregation: stronger effect = higher value; nuclei count: measured here: cell count, toxicity.
A short description of test [3]: endothelial E-selectin expression blockers – imaging, HUVEC, immunofluorescence, MLSMR starter and 10KST1 sets, primary screen (AID 487;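 active = visually confirmed hit in the image check and inhibition above 20%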;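 for inhibition: signal is fraction of cell area covered by stained E-selectin grains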;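 for nuclei count: 100% = median nuclei count of all wells on the same plate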). As to conditions: HUVEC TNFalpha-induced E-selectin immunofluorescence imaging, at 2 µM; inhibition: stronger effect = higher value; nuclei count: measured here: cell number, toxicity.
Test [4] concerns the target Voltage-gated potassium channel subunit beta-2 (Rattus norvegicus) (UniProt P62483). The experiment in a line: inhibitors of rat Kvbeta2 reductase activity – biochemical, NADPH fluorescence, primary screen (AID 622;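 active = fluorescence slope higher than the sample average by over 3 SD, cut at about -0.22 in these data, passing the limit was not always enough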;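 note: slope of raw intensity against log time taken from 70 to 1610 s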). As to conditions: recombinant KvBeta, 4-cyanobenzaldehyde reduction, at 10 µM, stronger effect = higher value.
For test [5] the target is unchanged. Nature of the test: enhancers of rat Kvbeta2 NADPH turnover – biochemical, NADPH fluorescence, primary screen (AID 623;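 active = NADPH fluorescence slope more negative than the mean of all samples by about 3 SD, 99.7% confidence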;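 note: fluorescence intensity change per second fitted from 20 to 320 s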). The conditions noted are these: Recombinant KvBeta, NADPH fluorescence decrease slope, 10 min; at 10 µM; stronger effect = lower value.
For test [6], the target named is Alpha-2C adrenergic receptor (Homo sapiens) (UniProt P18825). Nature of the test: compounds altering alpha2C-coupled GIRK flux – cell-based, HEK293 alpha2C/GIRK1/2, thallium flux, primary screen (AID 624;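 active = fluorescence slope after compound addition differing from the mean of all screened samples at 99.7% confidence, in either direction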;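 note: slope of fluorescence ratio to pre-addition baseline per second over 15 to 24 s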). As to conditions: thallium flux BTC fluorescence, at 10 µM, actives lie on both sides.
Sequence of Alpha-2C adrenergic receptor (Homo sapiens) (P18825 whole entry, looked up): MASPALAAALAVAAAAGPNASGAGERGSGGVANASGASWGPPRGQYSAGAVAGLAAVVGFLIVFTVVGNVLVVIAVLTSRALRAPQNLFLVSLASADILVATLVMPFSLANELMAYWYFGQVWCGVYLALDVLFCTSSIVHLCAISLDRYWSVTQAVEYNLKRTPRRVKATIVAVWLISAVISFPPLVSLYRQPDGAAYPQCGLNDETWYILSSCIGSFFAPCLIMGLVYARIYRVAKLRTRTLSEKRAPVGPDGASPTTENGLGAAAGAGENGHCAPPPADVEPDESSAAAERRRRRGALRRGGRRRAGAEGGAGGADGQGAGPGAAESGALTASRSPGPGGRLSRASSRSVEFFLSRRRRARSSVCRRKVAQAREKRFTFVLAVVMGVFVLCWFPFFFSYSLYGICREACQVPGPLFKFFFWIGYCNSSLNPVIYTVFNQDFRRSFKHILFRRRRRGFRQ
The nature of test [7]: blockers of RIG-like receptor reporter activation – cell-based, Sendai virus stimulus, luciferase, 10K MLSCN set, TLR/RLR signaling modifier project, primary screen (AID 602276).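 Note: firefly luciferase from ISG56 promoter only with Renilla not read in this screen; 0% = Sendai virus plus DMSO and 100% = medium plus DMSO without virus.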 The conditions noted are these: HEK293 RL24 IRF3 luciferase reporter, at 10 µM, stronger effect = higher value.
The nature of test [8]: TLR3 IRF3 reporter activation blockers – cell-based, poly I:C stimulus, luciferase, 10K MLSCN set, primary screen (AID 602277;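 active = inhibition of the reporter signal at or above 50%; inactive = inhibition below 50%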). As to conditions: HEK293-TLR3 RL24 IRF3 luciferase reporter, at 10 µM, stronger effect = higher value. A general note: Reporter assays use an easily measured gene product as a stand-in for the process of interest.

Sequence of Voltage-gated potassium channel subunit beta-2 (Rattus norvegicus) (P62483 whole entry, looked up): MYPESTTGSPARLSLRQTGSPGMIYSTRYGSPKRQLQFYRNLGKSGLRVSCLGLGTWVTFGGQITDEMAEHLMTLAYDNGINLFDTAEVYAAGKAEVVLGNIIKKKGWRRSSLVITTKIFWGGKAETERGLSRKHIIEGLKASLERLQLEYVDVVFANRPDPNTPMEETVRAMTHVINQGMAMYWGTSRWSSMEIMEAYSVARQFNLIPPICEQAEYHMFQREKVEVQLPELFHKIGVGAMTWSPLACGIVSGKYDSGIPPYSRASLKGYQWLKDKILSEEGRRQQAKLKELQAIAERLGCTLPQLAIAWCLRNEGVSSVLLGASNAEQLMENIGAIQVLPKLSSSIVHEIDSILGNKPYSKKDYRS

As for `CCC(C)(C)n1nnnc1C(c1ccncc1)N1CCN(c2cccc(OC)c2)CC1` (centres undefined), the cell count in test [1] amounted to 410. Moreover, the inhibition in test [1] is 1% (inactive); in test [3] it was -31.9% (inactive); in test [7], 23.4% (inactive); in test [8] it was 28.6% (inactive). Besides, in test [2], the inhibition of aggregation was -2.6% (inactive). Also, the nuclei count in test [2] stood at 95.6%; in test [3], 98.8%. Besides, the fluorescence slope in test [4] is -0.629 (inactive). For the same compound, the NADPH fluorescence slope in test [5] was -2e-05 (inactive). In test [6], the slope was 0.00376 (inactive).
For the compound `CCS(=O)(=O)N1CCC(C(=O)NCCc2ccc(C)cc2)CC1`, in test [1], the cell count was 646. For the same compound, the inhibition in test [1] is -10.6% (inactive); in test [3], -178% (inactive); in test [7] it was -2.06% (inactive); in test [8], 10.2% (inactive). Further, the inhibition of aggregation in test [2] is 2.7% (inactive). The nuclei count stood at 81.2% in test [2] and 136% in test [3]. Moreover, in test [4], the fluorescence slope is -0.596 (inactive). Besides, the NADPH fluorescence slope in test [5] was 1.4e-05 (inactive). In addition, the slope in test [6] is 0.00666 (inactive).
As for `C=CCOC(=O)COc1ccc2c(C)c(C)c(=O)oc2c1C`, in test [1], the cell count came out at 373. Further, the inhibition in test [1] was -3.6% (inactive); in test [3], -22.7% (inactive); in test [7], -3.09% (inactive); in test [8], 3.78% (inactive). In addition, the inhibition of aggregation in test [2] is -9.6% (inactive). Further, the figures for the nuclei count in test [2] and in test [3] were 102% and 105%, respectively. For the same compound, the fluorescence slope in test [4] was -0.608 (inactive). The NADPH fluorescence slope in test [5] was -5.7e-06 (inactive). For the same compound, in test [6], the slope is 0.00552 (inactive).
`CC(=O)c1ccccc1Oc1nc(CN2CCOCC2)nc2scc(-c3cccs3)c12`: the cell count in test [1] came to 330. Moreover, the inhibition in test [1] was -5.7% (inactive); in test [3] it was -50.4% (inactive); in test [7], 7.86% (inactive); in test [8], 37.7% (inactive). For the same compound, the inhibition of aggregation in test [2] is 13.6% (inactive). Also, the nuclei count in test [2] came to 99.2%; in test [3], 109%. For the same compound, the fluorescence slope in test [4] is -0.478 (inactive). Further, in test [5], the NADPH fluorescence slope is -1.8e-05 (inactive). Also, the slope in test [6] was 0.00384 (inactive).
For `Clc1ccc(C2=Nn3c(nnc3-c3n[nH]c4c3CCC4)SC2)cc1Cl`, the cell count in test [1] was determined as 434. Moreover, the inhibition in test [1] is 3% (inactive); in test [3] it was 19.9% (inactive); in test [7], 29.6% (inactive); in test [8] it was 33% (inactive). In addition, in test [2], the inhibition of aggregation is 1.5% (inactive). Also, the nuclei count in test [2] was determined as 101%; in test [3] it was 95.9%. Further, the fluorescence slope in test [4] was -0.498 (inactive). Moreover, the NADPH fluorescence slope in test [5] was 1.2e-05 (inactive). In addition, the slope in test [6] was 0.00652 (inactive).
For the compound `CCSc1nncn1/N=C/c1ccc(OC)c(OC)c1`, in test [1], the cell count turned out to be 403. For the same compound, the inhibition in test [1] is -9.6% (inactive); in test [3], 39.9% (inactive); in test [7], -8.45% (inactive); in test [8] it was -5.17% (inactive). In addition, in test [2], the inhibition of aggregation is 32.4% (inactive). Further, the nuclei count is 89.8% in test [2] and 82.5% in test [3]. For the same compound, the fluorescence slope in test [4] was -0.319 (inactive). The NADPH fluorescence slope in test [5] is 2e-05 (inactive). In test [6], the slope is 0.00581 (inactive).
In the case of `COC(=O)c1ccccc1NC(=O)CC(NCc1ccccc1)C(=O)O` (centres undefined), the cell count in test [1] worked out at 619. Besides, the inhibition in test [1] was -5% (inactive); in test [3] it was -21.4% (inactive); in test [7], -10.8% (inactive); in test [8], 16.2% (inactive). Further, in test [2], the inhibition of aggregation was -34.3% (inactive). Also, the nuclei count in test [2] came out at 124%; in test [3], 116%. Further, the fluorescence slope in test [4] is -0.418 (inactive). The NADPH fluorescence slope in test [5] is -8.7e-06 (inactive). For the same compound, in test [6], the slope was 0.00289 (inactive).
For `O=C(CN(CCc1ccccc1)C(=O)CNS(=O)(=O)c1ccccc1)NCC1CCCO1` (centres undefined), the cell count in test [1] amounted to 322. The inhibition in test [1] is 11.7% (inactive); in test [3], -46.7% (inactive); in test [7] it was -8.2% (inactive); in test [8] it was 13.9% (inactive). In test [2], the inhibition of aggregation is -13.1% (inactive). The nuclei count in test [2] was 99.8%; in test [3] it was 109%. Besides, the fluorescence slope in test [4] was -0.481 (inactive). Also, in test [5], the NADPH fluorescence slope was 2e-05 (inactive). Besides, in test [6], the slope is 0.0066 (inactive).
With `CCOc1ccc(NC(=O)c2ccc3c(c2)N(Cc2ccc(F)cc2)C(=O)CS3=O)cc1` (centres undefined), the cell count in test [1] was found to be 659. For the same compound, the inhibition in test [1] is 0% (inactive); in test [3] it was -25.6% (inactive); in test [7], 5.6% (inactive); in test [8], -7.02% (inactive). For the same compound, in test [2], the inhibition of aggregation was -4.8% (inactive). For the same compound, the nuclei count in test [2] came to 105%; in test [3], 113%. For the same compound, the fluorescence slope in test [4] was -0.551 (inactive). Further, the NADPH fluorescence slope in test [5] is -2.5e-05 (inactive). For the same compound, the slope in test [6] is 0.00664 (inactive).
On to `O=C(CSc1nc(-c2ccccc2)cs1)NCc1ccco1`, for which, in test [1], the cell count was determined as 200. The inhibition is -1.3% (inactive) in test [1], -32.4% (inactive) in test [3], -27.5% (inactive) in test [7] and -55.9% (inactive) in test [8]. Moreover, in test [2], the inhibition of aggregation is 0.4% (inactive). In addition, the figures for the nuclei count in test [2] and in test [3] were 54.4% and 106%, respectively. Besides, the fluorescence slope in test [4] is -0.511 (inactive). For the same compound, the NADPH fluorescence slope in test [5] was -3.4e-05 (inactive). Also, in test [6], the slope is 0.00584 (inactive).
On to `Cc1nc2ccccc2c2oc(C(=O)NCCN3CCCCC3C)cc12` (centres undefined), for which, in test [1], the cell count is 558. The inhibition in test [1] is 5.4% (inactive); in test [3], -1.3% (inactive); in test [7], 7.56% (inactive); in test [8], 66.5% (active). In addition, the inhibition of aggregation in test [2] was 15.4% (inactive). For the same compound, the nuclei count was 87.5% in test [2] and 120% in test [3]. Further, in test [4], the fluorescence slope is -0.614 (inactive). In addition, the NADPH fluorescence slope in test [5] is -3.9e-05 (inactive). In addition, the slope in test [6] is 0.00617 (inactive).
`O=C(Nc1ccc2snnc2c1)N1CCN(c2ccccc2)CC1`: in test [1], the cell count amounted to 454. Besides, the inhibition in test [1] was 1.6% (inactive); in test [3], 0.3% (inactive); in test [7], 4.94% (inactive); in test [8] it was -57.8% (inactive). In addition, in test [2], the inhibition of aggregation was 0.7% (inactive). In addition, the nuclei count turned out to be 101% in test [2] and 117% in test [3]. Also, in test [4], the fluorescence slope is -0.425 (inactive). For the same compound, in test [5], the NADPH fluorescence slope was 7.2e-06 (inactive). The slope in test [6] was 0.00518 (inactive).
Take `CN(CC(=O)Nc1nccs1)S(=O)(=O)c1ccc(F)cc1`: the cell count in test [1] amounted to 352. For the same compound, the inhibition in test [1] is -6.5% (inactive); in test [3], -35.4% (inactive); in test [7], -24.4% (inactive); in test [8], 1.06% (inactive). Also, the inhibition of aggregation in test [2] was -4.8% (inactive). Besides, the nuclei count in test [2] stood at 110%; in test [3], 101%. In test [4], the fluorescence slope is -0.465 (inactive). The NADPH fluorescence slope in test [5] is -9.5e-06 (inactive). The slope in test [6] was 0.00636 (inactive).
Turning to `CS(=O)(=O)N1CCC(C(=O)NCCC2=CCCCC2)CC1`, the cell count in test [1] came to 427. Further, the inhibition is 4.2% (inactive) in test [1], -89.9% (inactive) in test [3], 12.6% (inactive) in test [7] and 8.24% (inactive) in test [8]. The inhibition of aggregation in test [2] is 8% (inactive). In addition, the nuclei count in test [2] came out at 100%; in test [3], 106%. Also, the fluorescence slope in test [4] is -0.382 (inactive). For the same compound, in test [5], the NADPH fluorescence slope is -2.9e-05 (inactive). In test [6], the slope is 0.00662 (inactive).
